Measured values as given in PubChem BioAssay AID652257 (The Scripps Research Institute Molecular Screening Center, 2013).
In all, about 370,000 compounds went through this assay and about 4,800 (1.3%) were called active. The sample as a whole holds a higher share of actives than the screen did. Unmarked numbers belong to inactive results.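 The calls were made as follows: active = inhibition above about 21% made by adding two undisclosed values (limit read from the data); inactive = the rest.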

Target: Protein arginine N-methyltransferase 1 (Homo sapiens) (UniProt Q99873)
Sequence (Q99873 whole entry, looked up): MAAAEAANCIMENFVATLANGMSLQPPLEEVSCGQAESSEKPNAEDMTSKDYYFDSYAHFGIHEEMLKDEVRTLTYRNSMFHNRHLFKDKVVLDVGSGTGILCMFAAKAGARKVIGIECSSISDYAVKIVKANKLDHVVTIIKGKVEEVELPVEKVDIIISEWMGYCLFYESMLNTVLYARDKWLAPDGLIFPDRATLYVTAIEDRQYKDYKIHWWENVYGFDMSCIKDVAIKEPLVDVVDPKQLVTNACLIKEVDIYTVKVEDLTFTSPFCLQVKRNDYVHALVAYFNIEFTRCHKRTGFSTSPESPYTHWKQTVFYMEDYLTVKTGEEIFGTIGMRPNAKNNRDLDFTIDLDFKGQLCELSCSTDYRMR
Assay: PRMT1 methyltransferase inhibitors, primary screen, biochemical, fluorescence polarization (AID 652257)
Conditions: recombinant PRMT1, activity-based probe fluorescence polarization; at 2.79 µM; active compounds read high

SMILES | inhibition
O=C1NC(=O)N(c2ccccc2)C(=O)/C1=C/c1ccc([N+](=O)[O-])s1 | 30.1% (active)
Cc1cc(N2CCNC[C@@H]2C)ccc1N1CC[C@H](O)C1 | 49.5% (active)
CC1C2Cn3c(nc4ccccc43)C1N(C)O2 (stereo not given) | 1%
Brc1ccc2c(c1)CNCc1cnnn1-2 | -6.53%
COc1ccc2c(c1)NP(=S)(c1ccccc1)N2 (stereo not given) | 14.7%
CCOC(=O)C1(Cc2ccc(Cl)cc2)CCN(C(C)CCn2cccn2)CC1 (stereo not given) | -1.84%
Cc1c(Oc2cc(NN3CCCCC3)c([N+](=O)[O-])cc2[N+](=O)[O-])cccc1[N+](=O)[O-] | 0.33%
CN1CCC(N(C)Cc2cccnc2)CC1 | 11.7%
CCOc1cccc(=NC2CCCCC2)c2c(C)[nH]c(C)c12 | 24.5% (active)
Oc1cc2c(cc1CN1CCN(c3ccccc3)CC1)OCO2 | 24.3% (active)
COP(=O)(Sc1ccccc1)C(Cc1ccccc1)NC(=O)OCc1ccccc1 (stereo not given) | 15.9%
CCN(CC)C(=O)[C@@H]1C=C2c3cccc4[nH]c(Br)c(c34)C[C@H]2N(C)C1 | 9.48%
c1ccc(N2Cc3ccccc3-n3nncc3C2)nc1 | -1.49%
Cc1ccc(-n2c(C)cc(/C=C3\C(=O)NC(=O)N(C)C3=O)c2C)cc1C | 2.43%
CC(=O)c1c(O)n(C2CCCCCC2)c(=O)[nH]c1=O | 23.2% (active)
Cc1cc(C=C2C(=O)NC(=O)NC2=O)c(C)n1-c1ccncc1 | 3.52%
COC(=O)C1=C(c2cc3ccccc3s2)C[C@@H]2CC[C@H]1N2C(=O)NCc1cccc2ccccc12 | -3.89%
COP(=O)(NS(=O)(=O)c1ccccc1)OC | -6.51%
Cc1ccccc1CCC[C@@H](CC1CCCCC1)CN(C)C(=O)Oc1ccccc1 | 0.94%
Fc1ccc(N2CCN(Cc3ccc4c(c3)OCO4)CC2)cc1 | -0.82%
O=C1NC(=O)N(Cc2ccco2)C(=O)/C1=C\c1ccc(-c2ccc(F)cc2)o1 | 25% (active)
CC1CNCCN1c1ccc(Cl)cc1 (stereo not given) | -2.9%
COc1ccccc1N=Nc1c(O)[nH]c(=S)[nH]c1=O | -3.43%
COc1cc(OC)cc(C(=O)NCCN2CCC3(CC2)C(=O)NCN3c2ccccc2)c1 | 1.49%
CCCCC(=O)N/N=C/c1c(O)n(CCC2=CCCCC2)c(=O)[nH]c1=O | 4.46%
Cc1ccc2c(c1)=C/C(=C\c1c(O)[nH]c(=O)[nH]c1=O)C(=O)N=2 | 7.2%
Clc1ccc([C@@H]2CC3CCC2N3)cn1 (stereo not given in full) | -1.63%
CCCOC(=O)C1C2c3ccccc3C(c3ccccc32)C1C(=O)O (stereo not given) | -2.66%

SMILES | inhibition
COc1ccccc1NC(=O)N1C[C@@H]2C[C@@H](C1)c1cccc(=O)n1C2 | 1.82%
CC(=O)C1(O)CCC2C3CCC4=C(Cl)C(=O)CCC4(C)C3CCC21C (stereo not given) | -3.26%
CCC(C)NC1(c2ccccc2)CCCCC1 (stereo not given) | -3.67%
CCC(=NCCc1ccccc1)c1c(O)n(C2CCCCC2)c(=O)[nH]c1=O | -0.77%
CS(=O)(=O)N1CCC2CCNC2C1 (stereo not given) | -2.72%
Cc1cc(N2C(=O)C3CCCN3C2c2ccc(Cl)c(Cl)c2)no1 (stereo not given) | 1.57%
COc1ccc(N2C(=O)/C(=C/c3ccco3)C(=O)NC2=S)cc1 | 41.9% (active)
O=C(N/N=C/c1c(O)n(C2CC2)c(=S)[nH]c1=O)c1ccccc1 | 3.82%
CCOC(=O)CC(SP1(=S)OCC2(CCCCO2)C(C2CCCCO2)O1)C(=O)OCC (stereo not given) | 55.3% (active)
CCOc1ccc(-c2cc(C)[n+](CCN(CC)CC)c(-c3ccc(OCC)cc3)c2)cc1 | 4.49%
O=C(O)COc1ccccc1/C=C1\C(=O)NC(=O)N(CCC2=CCCCC2)C1=O | 21.6% (active)
COc1cc2nc(N3CCN(C(=O)[C@@H]4CCCO4)CC3)nc(N)c2cc1OC | -2.88%
O=C1N=c2ccccc2=C/C1=C\c1c(O)[nH]c(=S)[nH]c1=O | 51.8% (active)
C=CCN1C(=O)NC(=O)/C(=C/c2ccc(OCC(=O)Nc3ccc(C)cc3)cc2)C1=O | 2.43%
O=C(COC(=O)Cc1ccccc1)Nc1ccc(F)cc1 | -1.27%
CCOC(=O)c1c(-c2ccccc2)oc2ccc(OC(=O)N(C)C)cc12 | 2.78%
CC(C)c1ccc(O)c(CN2CCN(c3ccccc3)CC2)c1 | -1.49%
CO[C@H]([C@H](C)/C=C/N(C)C=O)[C@@H](C)C(=O)CC[C@H](C)[C@H](O)[C@H](C)[C@H]1OC(=O)/C=C/C(C)=C/[C@H](O)[C@H](OC)C[C@@H]2C=CC[C@@H](C[C@H](OC)[C@@]3(CO3)[C@@H](OC)C[C@@H](OC)[C@@H]1C)O2 | 1.29%
COc1ccc(CCn2c(O)c(C=NC3CC3)c(=O)[nH]c2=O)cc1OC | 0.57%
CC(C)CN1CCN(Cc2ccccc2C(F)(F)F)CC1CCO (stereo not given) | 0.64%
COP(=O)(OC)C(NC(=O)c1ccc(C)cc1)C(Cl)(Cl)Cl (stereo not given) | 1.17%
CC(=NCC1CCCO1)c1c(O)n(-c2ccccc2)c(=O)[nH]c1=O (stereo not given) | -2.12%
Cc1cc(/C=C2/C(=O)NC(=O)N(Cc3ccco3)C2=O)c(C)n1-c1ccc(C(=O)O)cc1 | 42% (active)
COc1ccc2c(c1)[C@@]13CCCCC1[C@@H](C2)NCC3 (stereo not given in full) | 0.98%
ClC(Cl)(Cl)c1ccccc1 | -1.08%
O=S(=O)(c1ccccc1)N1CCC2CCNC2C1 (stereo not given) | -4.47%
CC(C(=O)Nc1ccc(Cl)cc1Cl)N1CC=C(c2ccccc2)CC1 (stereo not given) | -2.84%
